# Source: PubChem BioAssay (National Center for Advancing Translational Sciences (NCATS))
# Compounds with a hit are over-represented: about 15% of the library has one in this group of screens.
# HCV inh: blocks hepatitis C virus; AID 651820; Potency, µM (series often up to 41.8 µM), actives largely listed as inhibitors; Huh7.5.1 HCVcc-Cre infection, luciferase reporter, 44 h; 340,000 compounds, 3.4% hits
#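 Compounds are dispensed onto cells plated 4 h earlier at 1,000 per well, with HCVcc-Cre virus (about 0.5 moi) added next. Following 44 h of culture, luminescent signal is measured for 15 sec after 15 min with substrate at room temperature.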
# Pf growth 96h: P. falciparum growth inhibition at 96 hour, primary screen for plastid delayed-death inhibitors; P. falciparum luciferase reporter growth, 96 h; Potency, µM (series often up to 28.7 µM), usual class: inhibitors; 320,000 compounds, 6.9% hits
#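 Cell-based qHTS: luciferase-tagged P. falciparum in erythrocytes (2% hematocrit, 0.05% parasitemia final) incubated with compounds for 96 hours, 37 C, 5% CO2; luciferase detection reagent then added and luminescence measured.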
# Sm TGR inh: inhibitors of Schistosoma mansoni thioredoxin glutathione reductase | 360,000 compounds, 3% hits | Potency, µM (top dose mostly 114 µM), actives largely listed as inhibitors | purified TGR, DTNB reduction, TNB absorbance 405 nm | Q962Y6; also: nearly all actives have a fitted effect of over 60% in size
#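 TGR 20 nM + NADPH 100 uM (dispensed conc.), cpd preinc 15 min RT; start with NADPH (500 uM addition) then DTNB (15 mM addition). Kinetic TNB absorbance, 405 nm filter. Four-parameter Hill fit across titration.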
# HCMV antiviral: human cytomegalovirus inhibition; HFF cells, HCMV-luciferase reporter, 72 h; hits give low values; activity change, negative = inhibition, % at 57.5 µM; 410,000 compounds, 4.5% hits; in the data active = activity change below about -60%; inconclusive = no clear call, values can overlap the other calls; inactive = above about -39%
#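 Compounds were evaluated in HFFs infected with an HCMV luciferase reporter virus (MOI 1 PFU/cell). Luciferase in lysates collected 72 h post infection served as the replication measure.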
# SARS PLP yeast: blocks SARS-CoV papain-like protease in a yeast assay; 330,000 compounds, 0.19% hits; S. cerevisiae expressing SARS-CoV PLpro, growth rescue; Potency, µM (titrated, usually from 32.9 µM), usual class: activators; calls by dose curve; also: nearly all actives have a fitted effect of over 55% in size
# Pf growth 48h: inhibits P. falciparum growth in the first generation, 48 h; Potency, µM (top dose mostly 28.7 µM), most hits filed as inhibitors; P. falciparum luciferase growth in erythrocytes, 48 h; 310,000 compounds, 5.9% hits
#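 Read-out is firefly luciferase luminescence from an integrated reporter in P. falciparum, so falling signal marks reduced parasite growth. Infected erythrocytes were at 2% hematocrit and 0.1% parasitemia (final) in Albumax-supplemented RPMI 1640.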
# Numbers stand for hits; 0 = inactive; ? = inconclusive; - = not tested or not shown; ! = not confirmed by another sample. Unless noted, calls follow the shape of the dose curve; as a rule, active = well fitted curve in the direction sought with a large enough effect; inconclusive = small, poorly fitted or top-dose-only effect, or another doubt; inactive = no such curve, though single readings can be large; an effect the other way counts as inactive or inconclusive.
SMILES,HCV inh,Pf growth 96h,Sm TGR inh,HCMV antiviral,SARS PLP yeast,Pf growth 48h
Cc1ccc(-n2sc3cc(F)ccc3c2=O)c(C)c1,-,-,-,-70,-,-
Cn1c(O)c(C(=NCCc2c[nH]c3ccccc23)c2ccccc2)c(=O)n(C)c1=O,0,?,-,0,0,9.3µM
CCN(CC)S(=O)(=O)c1ccc(N2CCOCC2)c(NC(=O)Cc2ccccc2F)c1,0,?,0,0,0,?
O=C(CSC1=Nc2ccccc2C2=NC(Cc3ccccc3)C(=O)N12)Nc1ccccc1F (configuration not stated),-,-,0,0,-,-
Cc1oc(-c2cc(F)ccc2F)nc1CN(C)Cc1ccc2nccnc2c1,?,2.9µM,0,0,0,?
O=C(c1ccccc1Cc1ccccc1)N1CCN(S(=O)(=O)c2ccc(F)cc2)CC1,0,?,0,0,0,?
Cc1cccn2c(=O)c(C=O)c(Cl)nc12,?,0,6.3µM,-88,0,0
CCOC(=O)/C(=C\C=C1/Sc2ccccc2N1CC)C(C)=O,?,0,0,-64,0,?
CCOC(=O)C1CCN(C(=O)CSc2n[nH]c(-c3ccc(F)cc3)n2)CC1,-,-,0,0,-,-
c1ccc(-c2nc(NCCCn3ccnc3)c3oc4ccccc4c3n2)cc1,?,2.33µM,0,0,0,3.29µM
COc1cc(OC)c2c(-c3ccccc3)cc(=O)oc2c1C(CCN1CCCCC1)c1ccc2c(c1)OCO2 (configuration not stated),?,9.3µM,0,0,0,?
O=C(CS(=O)(=O)c1ccccc1)c1cc2ccccc2oc1=O,0,0,0,-,0,0
CCN(CC)CCn1c(NC(=O)c2ccc(C(F)(F)F)cc2)nc2ccccc21,0,?,0,0,0,0
O=C(CN1CCN(c2ccccc2F)CC1)NC(=O)NCc1ccco1,0,?,28µM,0,0,0
COc1ccc(OC)c(Nc2ncnc3ccc(Br)cc23)c1,?,?,0,-63,-,?
CCCCNC(=O)c1nc2cc(C)c(C)cc2nc1-c1cccc(C(F)(F)F)c1,-,-,-,-94,-,-
COc1ccc(C(=O)c2c(N)c(C(=O)Nc3cccc(OC)c3)c3ccccn23)cc1,-,-,0,0,-,-
COc1ccc(OC)c(/C=C/C(=O)N2CCN(S(=O)(=O)c3cc(C)ccc3C)CC2)c1,?,?,0,0,0,?
CC1=NN(c2nc(-c3ccc(C)cc3)cs2)C(=O)C1N=Nc1ccccc1O (configuration not stated),10µM,0,0,-102,0,?
COc1cccc(C(=O)N(c2ccc(C)cc2)C2C=CS(=O)(=O)C2)c1 (configuration not stated),0,?,0,-101,0,0
Cc1ccccc1-c1nnn(CC(=O)N(C)CC(=O)Nc2ccccc2C(F)(F)F)n1,?,0,0,0,0,0
COc1ccc(Cn2nnnc2C(c2cc3cc(C)cc(C)c3[nH]c2=O)N2CCOCC2)cc1 (configuration not stated),0,0,?,0,0,0
CC(=O)c1ccc(NC(=S)NC(=O)/C=C/c2ccco2)cc1,0,0,20µM,0,0,0
CC1CCN(c2nc3ccccn3c(=O)c2C=O)CC1,0,?,0,0,0,0
CCCC(=O)C1=C(O)C(C(=O)OC)C(C)(C)CC1=NCc1ccccc1 (configuration not stated),0,7.4µM,100µM,0,0,?
SMILES,HCV inh,Pf growth 96h,Sm TGR inh,HCMV antiviral,SARS PLP yeast,Pf growth 48h
COc1ccc(C(=O)c2ccccc2)c(O)c1,0,15.1µM!,0,0,0,?
CCCNC(=O)C1(C)CCCN(Cc2ccc(Oc3ccccc3)cc2)C1 (configuration not stated),-,-,-,0,-,-
CCOCCCNC(=S)N1CCCN(c2nc3cc(C)c(C)cc3cc2C#N)CC1,?,0,-,?,0,?
NC(=O)CSc1nnc(-c2ccc(O)cc2)n1Cc1ccco1,0,0,0,0,0,0
O=C(O)c1cc(NC(=O)c2ccc([N+](=O)[O-])cc2)cc(NC(=O)c2ccc([N+](=O)[O-])cc2)c1,0,0,0,0,0,-
CCOC(=O)c1cccn1C1C(=O)N(Cc2ccc3c(C)cc(=O)oc3c2)c2ccc(Cl)cc21 (configuration not stated),-,-,-,0,-,-
Cc1c(-c2ccccc2)nc(N)c(C#N)c1-c1ccco1,0,-,35µM,0,0,0
